PLCb3 inh = PLC-beta3 (human) inhibition, primary screen. Q01970. Purified PLC-beta3, fluorogenic substrate, fluorescence. inhibition, % at 12.2 µM. 370,000 compounds, 0.18% hits. AID 720704; in the data active means inhibition above about 11%;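 further: 0% = median of compound wells on plate and 100% = full blocker control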
PLCg1 inh = blocks human PLC-gamma1 enzyme activity | P19174 | purified PLC-gamma1, fluorogenic substrate, fluorescence | inhibition, % at 12.2 µM | 370,000 compounds, 0.84% hits; in the data active means inhibition above about 9.5%
ADAM10 inh = inhibitors of human ADAM10. recombinant ADAM10, EDANS/DABCYL FRET peptide cleavage, 3 h. inhibition, % at 7 µM. 370,000 compounds, 0.62% hits. AID 720582;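 active means inhibition above a per-campaign cutoff equal to the mean of compounds falling between control-based bounds plus 3 SD, cut at about 20% in these data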;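 further: 0% = DMSO wells while the 100% control is not disclosed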
proKLK7 act = activates the human kallikrein-7 zymogen | P49862 | purified proKLK7, EDANS-DABCYL substrate fluorescence; 100% is mature enzyme control, 0% vehicle | activation, % at 7 µM | 370,000 compounds, 0.9% hits | AID 652039;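 active means activation above the mean of all tested compounds plus 3 SD, computed per campaign excluding outliers beyond control limits, cut at about 13% in these data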
ADAM17 inh = ADAM17 inhibition, QFRET primary screen | P78536 | recombinant ADAM17, EDANS/DABCYL FRET peptide cleavage | inhibition, % at 6.95 µM | 370,000 compounds, 0.83% hits | AID 720648;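 active means inhibition above the mean of compounds lying between control limits plus 3 SD, set per campaign, cut at about 8.5% in these data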;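 further: 0% = DMSO-only wells as the low control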
Target sequence (P78536 215-824 limits assumed): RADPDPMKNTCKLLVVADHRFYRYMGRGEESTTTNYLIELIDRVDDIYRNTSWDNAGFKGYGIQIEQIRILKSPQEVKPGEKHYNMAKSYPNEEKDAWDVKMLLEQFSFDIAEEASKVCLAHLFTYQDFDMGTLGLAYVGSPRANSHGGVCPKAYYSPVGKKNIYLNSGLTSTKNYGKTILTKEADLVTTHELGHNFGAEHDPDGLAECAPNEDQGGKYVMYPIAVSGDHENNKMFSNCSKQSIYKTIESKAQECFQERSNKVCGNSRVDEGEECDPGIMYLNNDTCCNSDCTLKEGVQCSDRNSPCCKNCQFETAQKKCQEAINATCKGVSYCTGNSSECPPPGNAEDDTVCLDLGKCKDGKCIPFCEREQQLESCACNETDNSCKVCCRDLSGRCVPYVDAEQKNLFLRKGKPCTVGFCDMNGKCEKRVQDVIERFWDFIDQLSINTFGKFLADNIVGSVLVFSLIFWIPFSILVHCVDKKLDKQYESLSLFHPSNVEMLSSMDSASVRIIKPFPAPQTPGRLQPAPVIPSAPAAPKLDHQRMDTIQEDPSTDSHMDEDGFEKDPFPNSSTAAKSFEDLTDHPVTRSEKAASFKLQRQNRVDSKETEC
ADAM10 confirm = human ADAM10 inhibition, confirmation. shares compounds with ADAM10 inh. ADAM10 QFRET peptide cleavage, EDANS fluorescence. inhibition, % at 6.95 µM. 2,100 compounds, 1% hits;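 active means inhibition above about 20% chosen separately for each screening run, limit read from the data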;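 further: 0% = DMSO wells and 100% = marimastat wells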
ADAM17 counter = ADAM17 inhibition, counter-screen for ADAM10 exosite hits. shares compounds with ADAM10 inh. ADAM17 QFRET peptide cleavage, EDANS fluorescence. inhibition, % at 6.95 µM. 2,100 compounds, 0.5% hits;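 active means mean triplicate inhibition above the solvent-only control wells' mean plus 3 SD, cut at about 12% in these data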;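 further: 0% = DMSO wells and 100% = marimastat wells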
* = called active by the depositor; i = inactive; . = no result shown; ! = not active in a repeat. Rows were chosen to be rich in hits. Some 2.9% of all compounds tested hit in one or more screens of this group.

SMILES	PLCb3 inh	PLCg1 inh	ADAM10 inh	proKLK7 act	ADAM17 inh	ADAM10 confirm	ADAM17 counter
C#Cc1ccc([C@@H]2C=C(C(=O)N3CCN(Cc4ccccc4)CC3)O[C@H](OCC)[C@H]2CCCO)cc1	3	0	24*	0	4	3	1
CCCCON1C(=O)c2cccc3cccc(c23)C1=O	-21	-8	-258	2	-89	.	.
COc1ccccc1Nc1ccc(NC(=O)c2cccc([N+](=O)[O-])c2C)cc1	-6	1	35*	0	8	13	4
C=CCC[C@H](CCCCC)OC(=O)/C=C/[C@@H](O)[C@H](O)C[C@@H](O)CC=C	2	3	21*	0	7	0	0
Cc1onc(-c2c(Cl)cccc2Cl)c1NC(=O)NN(C)C	-8	0	-6	-1	-3	.	.
CC[C@]12c3[nH]c4ccc(Cl)cc4c3CCN1C(=O)[C@@H](CC(=O)NCc1cccc(C(F)(F)F)c1)C[C@@H]2C(=O)N1CCN(C(=O)c2ccco2)CC1	0	5	23*	1	3	0	2
Oc1ccccc1-c1cc(-c2cccc(F)c2)n[nH]1	0	5	21*	0	5	4	1
Cc1n[nH]c(C)c1N=Nc1ccc(Br)cc1	10	7	21*	1	8	3	1
C[C@@H]1CCCCO[C@@H](CN(C)C(=O)Nc2ccc(C(F)(F)F)cc2)[C@@H](C)CN([C@H](C)CO)C(=O)c2cc(NS(=O)(=O)c3ccc(Cl)cc3)ccc2O1	4	0	45*	0	16*	9	1
CCO[C@H]1OC(C(=O)NCc2ccccc2)=C[C@@H](c2cn(C(C)=O)c3ccccc23)[C@@H]1CCCO	3	-1	26*	0	3	4	2
C/C(=N\NC(=O)c1ccc(N(C)C)cc1)c1cccnc1	-33	-22	0	2	3	.	.
C[C@@H]1CN([C@@H](C)CO)S(=O)(=O)c2ccc(Br)cc2O[C@H]1CN(C)C(=O)Nc1ccc(C(F)(F)F)cc1	-1	0	21*	0	8	4	1
COc1ccc(-c2cc(-c3ccc(C)cc3)n[nH]2)c(O)c1	-5	8	33*	0	6	2	2
CN(c1cccc(NC(=O)c2ccccc2N(C)S(C)(=O)=O)c1)S(C)(=O)=O	2	5	1	0	2	.	.
CCOC(=O)C(Cc1cc(C(C)=O)ccc1OC(C)C)C(=O)OCC	-1	-2	0	1	-7	.	.
CCOC(=O)N1CCN(C(=S)NC(=O)c2nn(C)cc2Br)CC1	1	3	0	-1	0	.	.
COC(=O)C(N)Cc1ccc(OC)c([N+](=O)[O-])c1 (stereo not given)	-2	2	6	-1	3	.	.
O=C1NC(Cc2ccc(O)cc2)c2nc3ccccc3c(=O)n2-c2cc(Cl)ccc21 (stereo not given)	1	-2	-10	0	2	.	.
C[C@H](NC(=O)c1nc[nH]c1C(=O)N1CCc2ccccc2C1)C(=O)OC(C)(C)C	5	1	0	0	-1	.	.
FC(F)C(F)(F)C(F)(F)C(F)(F)c1cc(-c2ccccc2)n[nH]1	-4	-1	23*	0	6	-1	1
FC(F)Sc1ccc(NC(=S)NCC2CCCCC2)cc1	0	1	31*	0	7	2	1
COC(=O)[C@]12C[C@H](CC(=O)NCc3cccc(C(F)(F)F)c3)C(=O)N(Cc3ccc4c(c3)OCO4)C1=C[C@H](C(C)C)O[C@@H]2C1CC1	3	-1	20*	0	8	7	3
CCC1(C)Cc2ccccc2-c2nc(NN)[nH]c(=O)c21 (stereo not given)	-117	-87	-277	3	-104	.	.
CCOC(=O)c1c(C)[nH]c(C)c1S(=O)(=O)NCCN1CCN(c2cc(Cl)ccc2C)CC1	1	-1	24*	0	12*	4	2
N#Cc1ccc(CSc2ccccn2)c(Cl)c1	-10	-1	-10	0	-1	.	.
SMILES	PLCb3 inh	PLCg1 inh	ADAM10 inh	proKLK7 act	ADAM17 inh	ADAM10 confirm	ADAM17 counter
CC1CCCC(NC(=O)CN2C(=O)NC(Cc3c[nH]c4ccccc34)C2=O)C1C (stereo not given)	-3	-3	-4	1	-1	.	.
O=C(c1ccco1)N1CCN(C2CN(C3CCCCC3)S(=O)(=O)C2)CC1 (stereo not given)	-2	0	-4	0	-4	.	.
Cc1ccc(S(=O)(=O)NC2c3cccc4cccc(c34)C2Sc2nc(C)cc(C)n2)cc1 (stereo not given)	-4	-3	20*	-1	7	8	2
CS(=O)(=O)N(CC(=O)Nc1ccccc1Sc1ccccc1)c1cccc(Br)c1	-2	3	25*	0	11*	12	4
O=S(=O)(c1ccc(NC(=S)N/N=C/c2cccc(Oc3ccccc3)c2)cc1)N1CCOCC1	-9	-6	-10	0	-1	.	.
CCOc1cc(/C=N/NC(=O)COc2ccc(C)cc2)ccc1OC(=O)c1cccs1	4	1	21*	0	4	10	2
CC1C(=O)NN=C1C(=O)N/N=C\c1ccc(O)cc1O (stereo not given)	-18	-16	-3	-2	0	.	.
O/N=C/c1cc(Cl)ccc1OCc1ccccc1Cl	0	-3	23*	0	5	9	2
Fc1ccc(-c2nnn(Cc3ccc(F)cc3Cl)n2)cc1	-4	4	3	0	1	.	.
CC1(C)O[C@@H]2C[C@H]3[C@@H]4CCC5=CC(=O)C=C[C@]5(C)[C@@]4(F)[C@@H](O)C[C@]3(C)[C@]2(C(=O)CO)O1	2	3	1	1	2	.	.
CC(=O)Nc1ccc(S(=O)(=O)Nc2ccccc2N2CCOCC2)cc1Cl	-7	-2	-25	0	-7	.	.
CC1(C(=O)NS(=O)(=O)c2cccc(C#N)c2)CCN1C(=O)C1(c2ccc(Cl)cc2)CC1 (stereo not given)	-4	-1	5	0	-1	.	.
Cn1c(=O)c(Nc2ccc(Cl)cc2)c2c3c(cccc31)C(=O)c1ccccc1-2	-109	-78	2	-1	-1	.	.
CCN(CC)S(=O)(=O)c1cccc(-c2n[nH]c(=S)n2/N=C/c2ccc(OC(F)F)cc2)c1	-5	1	20*	-1	8	6	3
